# LDHA inh – LDHA (human) enzyme inhibition; P00338; purified LDHA, NADH/diaphorase-resazurin fluorescence; hits give low values; activity change, % (values are at about 110 or 230 µM); hit rate 0.15% among 480,000; AID 1347041; in the data active means activity change below about -30%; inconclusive means mostly about -25% to -30%;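 further: plate controls were DMSO wells for no effect and wells without enzyme for full effect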
#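 Resorufin fluorescence (ex540/em590), read at 0 and 20 min after diaphorase/resazurin addition, reports the NADH left after a 5 min room-temperature reaction of 2 nM human LDH5 with 0.06 mM NADH and 0.2 mM pyruvate.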
# DT40 TDP1 CPT – growth inhibition of DT40 Tdp1-/-;hTDP1 cells with camptothecin (screen for TDP1 inhibitors) | Potency, µM (top dose mostly 46.2 µM), inactives show at the top dose activity change, negative = growth inhibition, usual class: inhibitors | hit rate 12% among 420,000 | AID 686979 | chicken DT40 Tdp1-/-;hTDP1 cells + 20 nM CPT, ATP luminescence, 48 h; further: potency means the concentration at half of the fitted maximal effect; nearly all actives have a fitted effect of over 55% in size
#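 Chicken DT40 Tdp1-/- cells stably complemented with human TDP1 were seeded at 400 cells/well in medium containing 20 nM camptothecin, exposed to pin-transferred compounds, and grown at 37 °C for at least 48 hr. Viability was read as ATP luminescence.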
# RORgamma inh – ROR gamma (mouse) transcription inhibition; hit rate 5.4% among 310,000; AID 2551; Drosophila S2 Gal4-RORgamma UAS-luciferase reporter, 20 h; P51450; Potency, µM (series often up to 53.6 µM), inactives show at the top dose activity change, negative = inhibition, usual class: inhibitors; further: potency means the concentration at half of the fitted maximal effect; nearly all actives have a fitted effect of over 60% in size
# Target sequence (P51450 whole entry, looked up, the tested form may be a part): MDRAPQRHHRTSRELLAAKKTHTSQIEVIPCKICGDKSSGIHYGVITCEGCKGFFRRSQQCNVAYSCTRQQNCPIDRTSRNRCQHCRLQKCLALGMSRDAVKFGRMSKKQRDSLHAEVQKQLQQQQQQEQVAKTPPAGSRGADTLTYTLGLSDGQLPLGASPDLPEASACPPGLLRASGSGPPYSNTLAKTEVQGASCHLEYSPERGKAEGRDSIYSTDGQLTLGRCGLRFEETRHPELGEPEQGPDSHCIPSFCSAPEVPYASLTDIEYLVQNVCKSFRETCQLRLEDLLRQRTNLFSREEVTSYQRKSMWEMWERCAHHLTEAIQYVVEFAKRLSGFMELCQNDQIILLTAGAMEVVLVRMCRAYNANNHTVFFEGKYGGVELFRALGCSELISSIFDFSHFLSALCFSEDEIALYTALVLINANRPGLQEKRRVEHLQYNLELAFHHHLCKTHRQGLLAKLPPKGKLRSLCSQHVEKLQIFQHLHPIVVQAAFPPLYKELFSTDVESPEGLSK
#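 Compounds are pin-transferred onto Drosophila Schneider cells expressing a copper-inducible Gal4–ROR gamma transactivation domain fusion. After 1 hr, copper sulfate is added to 700 uM final; luciferase is read 20 hr later.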
# IL1B secr inh – inhibitors of inflammasome signaling (IL-1 beta secretion); THP-1 LPS/ATP IL-1B secretion, AlphaLISA, 16 h; hits give low values; activity change, % at 57.5 µM; hit rate 4.7% among 360,000; AID 743279; in the data active means activity change below about -50%; inconclusive means mostly about -30% to -49%
#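 THP-1 cells pretreated 1 hr with compounds (up to 57.5 uM final), then stimulated with LPS (250 ng/mL final) plus ATP (1.25 mM final); secreted IL-1B measured by AlphaLISA after 16 hr, decreased signal indicating inhibition.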
# TDP1 cell noCPT – qHTS for Inhibitors of human tyrosyl-DNA phosphodiesterase 1 (TDP1): qHTS in cells in absence of CPT. DT40 Tdp1-/- hTDP1 cells, no CPT, ATP luminescence, 48 h. Potency, µM (titrated, usually from 46.2 µM), for the others: at the top dose activity change, negative = growth inhibition, hits mostly inhibitors. hit rate 15% among 420,000; further: potency means the concentration at half of the fitted maximal effect; nearly all actives have a fitted effect of over 55% in size
#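 A cellular qHTS used chicken DT40 cells lacking endogenous Tdp1 but carrying stably transfected human TDP1. Compounds were applied without camptothecin, and cell growth kinetics were judged by ATP-dependent luminescence after ≥48 hr.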
# VP16 counter – inhibits Gal4-VP16 luciferase reporter, ROR gamma counter-screen | Drosophila S2 Gal4-VP16 UAS-luciferase, luminescence, 20 h | Potency, µM (top dose mostly 53.6 µM), inactives show at the top dose activity, negative = inhibition, actives largely listed as inhibitors | hit rate 3.5% among 310,000;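 further: Gal4-VP16 expression switched on by copper sulfate through the metallothionein promoter; potency means the concentration at half of the fitted maximal effect; nearly all actives have a fitted effect of over 50% in size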
# Active calls of the source: *; ? = inconclusive; . = no result shown; [ ] = remark or other dose. An excerpt weighted towards active compounds, which were near 18% of everything screened. Unless noted, the call rests on the fitted dose curve; in most records, active means well fitted curve in the direction sought with a large enough effect; inconclusive means small, poorly fitted or top-dose-only effect, or another doubt; inactive means no such curve, though single readings can be large; an effect the other way counts as inactive or inconclusive. Unless noted, on the % scale 0 is the no-effect control and ±100 the full control effect.
SMILES,LDHA inh,DT40 TDP1 CPT,RORgamma inh,IL1B secr inh,TDP1 cell noCPT,VP16 counter
CCOC(=O)C1=C(C)N(c2ccc(Cl)cc2)C(=O)NC1c1cccc([N+](=O)[O-])c1 (stereo unspecified),-1.8,?,?,40.5,-14.8%,-8.0%
Cc1ccccc1NC(C)C(=O)N/N=C/c1ccccc1OCc1cccc(Br)c1 (stereo unspecified),-5.9,?,-11.5%,?,?,-1.9%
CCn1c(=O)n(CC)c2cc(N3CCCC3)c(NC(=O)c3ccc(F)cc3)cc21,7.2,23.1µM*,0.0%,48.7,18.4µM*,-2.1%
O=C(NCc1ccccc1Cl)c1cc2c(s1)-c1ccccc1SC2,-7.6,?,.,.,?,.
CCC1CCCCN1C(=S)NC(=O)c1cccs1 (stereo unspecified),-3.9,?,0.708µM*,16.1,?,1.12µM*
CN(NS(=O)(=O)c1ccc(Br)cc1)c1nc(C(F)(F)F)nc2ccccc12,0.7,23.1µM*,?,-55.1*,?,?
O=C(COc1ccc([N+](=O)[O-])cc1)Nc1nc(-c2ccccn2)cs1,2.9,4.61µM*,.,67.4,5.8µM*,.
Cc1cc(C(=O)CN(C)CC(=O)Nc2ccccc2Br)c(C)n1CCc1cccs1,-5.7,.,.,.,.,.
S=C(NCCc1ccccc1)NCc1cccc(Br)c1,5.8,.,.,.,.,.
Oc1ccc(C(=S)N2CCCCCC2)cc1,2.2,-16.8%,8.2%,2.6,-3.1%,6.1%
COc1cc(OC)c2c(-c3ccccc3)cc(=O)oc2c1C(CC(=O)N1CCCC1)c1ccc(N(C)C)cc1 (stereo unspecified),.,.,27.6%,.,.,?
CCOC(=O)C(CCCOc1ccc(C(C)CC)cc1)C(=O)OCC (stereo unspecified),5.7,-2.7%,2.82µM*,22.7,-2.5%,?
O=C(N/N=C/c1c[nH]c2ccccc12)c1ccc(Cl)cc1,2.2,-5.3%,10µM*,-26.4,-25.1%,?
CCc1nnc(NC(=O)c2ccncc2)s1,-2.2,1.1%,3.6%,1.0,-3.6%,19.5%
CCOC(=O)c1ccc(NC(=O)NCCc2ccccc2OC)cc1,1.8,?,?,-7.2,14.6µM*,?
CCOC(=O)N1CCC(NC(=S)Nc2ccc3nc(N4CCN(C)CC4)cc(C)c3c2)CC1,-3.9,-18.1%,-30.5%,-100.2*,?,?
COc1cc2c(cc1OC)C(COc1ccc3c(C)cc(=O)oc3c1)N(C(=O)Cc1ccccc1)CC2 (stereo unspecified),-4.8,?,.,.,?,.
O=C(N=Nc1c(O)[nH]c2ccccc12)c1cccc(S(=O)(=O)N2CCCCC2)c1,-5.7,-13.3%,-20.0%,31.7,0.9%,-26.2%
Cc1ccc(S(=O)(=O)N2CCN(c3ccc(NCc4ccccc4)nn3)CC2)cc1C,-2.8,.,.,.,.,.
CCCCNC(=O)c1cccc(Cl)c1,7.5,.,.,.,.,.
CCCCN(CCCC)Cc1cc(=O)oc2cc(OC)ccc12,0.2,?,.,47.6,?,.
Cc1ccc2c(CN(C)Cc3ccccc3)cc(=O)oc2c1,2.8,18.4µM*,.,36.0,?,.
COc1ccc(CCNC(=O)Cn2cc(S(=O)(=O)Cc3ccc(F)cc3)c3ccccc32)cc1OC,3.6,?,.,.,20.6µM*,.
O=C(NCC1CC1(Cl)Cl)Nc1ccc(Cl)c(Cl)c1 (stereo unspecified),-4.8,?,?,-95.0*,?,-23.2%
CCOC(=O)c1c(-c2ccc(C)o2)csc1NC(=O)CN1CCN(CC)CC1,-8.1,?,-1.2%,-17.7,29.1µM*,5.1%
SMILES,LDHA inh,DT40 TDP1 CPT,RORgamma inh,IL1B secr inh,TDP1 cell noCPT,VP16 counter
CCOC(=O)C1CCN(C(=O)c2ccc3c(c2)N=C(CC)c2cc(C)ccc2S3)CC1,2.4,14.6µM*,.,.,?,.
COc1ccc(SC[C@H](C)CN2CC[C@H](NC(=O)OCc3ccccc3)CCC2=O)cc1,5.7,?,.,28.4,23.1µM*,.
C#CCN(C[C@@H]1[C@@H](OC(=O)NCc2ccccc2F)[C@@H](OC(=O)NCc2ccccc2F)Cn2c(=O)ccc(=O)n21)S(=O)(=O)c1ccc(C)cc1,-1.4,4.11µM*,.,-111.3*,2.59µM*,.
COc1cc(N2N=C(c3ccccc3)CC2c2ccccc2)c(C=O)cc1C=O (stereo unspecified),-1.7,?,-20.2%,8.2,18.4µM*,-3.6%
c1cc(-c2cc3cc4c(cc3cn2)OCO4)cs1,0.3,14.6µM*,.,26.9,?,.
S=c1nc[nH]c2c1cnn2-c1ccccc1,-8.5,-5.6%,3.55µM*,-3.0,5.2%,3.98µM*
Cc1cccc(CN2CCC(C(=O)Nc3ccc(Oc4cccnc4)cc3)CC2)c1,-8.0,?,-1.5%,-6.4,?,-8.9%
COc1ccc(C)c2sc(N(CCCN(C)C)C(=O)c3ccc(S(=O)(=O)N4CCc5ccccc5C4)cc3)nc12,-3.3,2.91µM*,.,-95.6*,2.31µM*,.
COc1ccc(C(=O)NN/C(C)=C/C(=O)C(F)(F)C(F)(F)C(F)(F)F)cc1,-2.0,-3.8%,5.62µM*,11.4,-21.4%,5.62µM*
CN(C)CCNC(=O)C1CCN(Cc2cc3ccccc3n2Cc2ccccc2)CC1,-4.3,20.6µM*,.,.,16.4µM*,.
Cn1c(NCc2ccc3c(c2)OCO3)nc2c1c(=O)n(Cc1ccccc1F)c(=O)n2C,1.5,.,.,.,.,.
N#Cc1c(NC(=S)NC(=O)c2ccccc2)sc2c1CCC2,-4.7,18.4µM*,-41.8%[10 µM],0.0,?,-82.5%
CCC(=O)c1ccc(N2CCCCCC2)c(F)c1,-3.0,-26.0%,3.4%,-0.8,?,?
CC(C)(C)OC(=O)NCCCC[C@H](NC(=O)c1nc[nH]c1C(=O)NCC(=O)OCc1ccccc1)C(=O)OC(C)(C)C,-0.4,14.6µM*,28.2µM*,-0.9,?,?
O=C(NC1CCCC1)C1CCCN(S(=O)(=O)c2cccc3cccnc23)C1 (stereo unspecified),-1.0,?,-5.3%,7.7,-22.7%,-8.6%
COc1ccccc1OCCn1cc(/C=N/NC(N)=S)c2ccccc21,-9.2,?,0.501µM*,-2.5,29.1µM*,2µM*
